“And” between values parts separate entries of the source, which are not always exact repeats. Equal values may be shown once. The whole screen tested about 5,500 compounds, of which about 2,000 (36%) were called active. Not shown: some 18% with an inconclusive outcome. Cut-off read from the data, not from the text of the source: active = normalized growth mostly below about 0.91 (no sharp cut-off); inconclusive = no clear call, values can overlap the other calls; inactive = mostly above about 0.92. Some of the results follow.
Assay: chemical genetic growth profiling, strain panel (AID 1159580);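 note: tested at 20 µM; growth read once vehicle control cultures reached saturation at 30 °C; 1 = growth at the plate median or of vehicle wells; lower values mean less growth of the strain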
Conditions: growth OD

Measured: normalized growth

CC(CCc1ccccc1)NCC(O)c1ccc(O)c(C(N)=O)c1 (stereo not given)
inactive: S. cerevisiae deletion strains, locus YJR075W, strain HOC1, hits give low values 1 | S. cerevisiae deletion strains, locus YKL009W, strain mrt4, hits give low values 1.01 | S. cerevisiae deletion strains, locus YKL068W, hits give low values 1.01 | S. cerevisiae deletion strains, locus YKL085W, strain MDH1 (second series), hits give low values 1.01 | S. cerevisiae deletion strains, locus YKL085W, strain MDH1, hits give low values 1.01 | S. cerevisiae deletion strains, locus YKL160W, strain elf1, hits give low values 1 | S. cerevisiae deletion strains, locus YKL190W, strain CNB1, hits give low values 1 | S. cerevisiae deletion strains, locus YKR001C, strain vps1, hits give low values 1.03 | S. cerevisiae deletion strains, locus YKR026C, strain gcn3, hits give low values 1.01 | S. cerevisiae deletion strains, locus YKR091W, strain srl3, hits give low values 0.997 | S. cerevisiae deletion strains, locus YLL001W, strain dnm1, hits give low values 1 | S. cerevisiae deletion strains, locus YLL026W, hits give low values 1 | S. cerevisiae deletion strains, locus YLL041C, strain sdh2, hits give low values 1 | S. cerevisiae deletion strains, locus YLR027C, strain aat2, hits give low values 0.992 | S. cerevisiae deletion strains, locus YLR039C, strain RIC1, hits give low values 1.05 | S. cerevisiae deletion strains, locus YLR058C, strain SHM2, hits give low values 1 | S. cerevisiae deletion strains, locus YLR102C, strain apc9, hits give low values 1.01 | S. cerevisiae deletion strains, locus YLR113W, strain HOG1, hits give low values 1.08 | S. cerevisiae deletion strains, locus YLR221C, strain rsa3, hits give low values 1.01 | S. cerevisiae deletion strains, locus YLR258W, strain gsy2, hits give low values 1.01 | S. cerevisiae deletion strains, locus YLR262C, strain YPT6 (second series), hits give low values 1.02 | S. cerevisiae deletion strains, locus YLR262C, strain YPT6, hits give low values 1.04 | S. cerevisiae deletion strains, locus YLR268W, strain sec22, hits give low values 1.02 | S. cerevisiae deletion strains, locus YLR320W, strain mms22, hits give low values 1.02 | S. cerevisiae deletion strains, locus YLR330W, strain CHS5, hits give low values 1.01 | S. cerevisiae deletion strains, locus YLR342W, strain FKS1 (second series), hits give low values 1.08 | S. cerevisiae deletion strains, locus YLR342W, strain FKS1, hits give low values 1.01 | S. cerevisiae deletion strains, locus YLR357W, strain rsc2, hits give low values 0.96 | S. cerevisiae deletion strains, locus YLR370C, strain arc18, hits give low values 1 | S. cerevisiae deletion strains, locus YLR371W, strain rom2, hits give low values 1.02 | S. cerevisiae deletion strains, locus YLR384C, strain iki3, hits give low values 1.02 | S. cerevisiae deletion strains, locus YLR418C, strain cdc73, hits give low values 1.06 | S. cerevisiae deletion strains, locus YML016C, strain PPZ1, hits give low values 1.01 | S. cerevisiae deletion strains, locus YML032C, strain rad52, hits give low values 0.996 | S. cerevisiae deletion strains, locus YML120C, strain ndi1, hits give low values 1.01 | S. cerevisiae deletion strains, locus YML124C, strain tub3, hits give low values 1.01 | S. cerevisiae deletion strains, locus YMR058W, strain fet3, hits give low values 1 | S. cerevisiae deletion strains, locus YMR078C, strain ctf18, hits give low values 1.01 | S. cerevisiae deletion strains, locus YMR125W, strain sto1, hits give low values 0.997 | S. cerevisiae deletion strains, locus YMR129W, hits give low values 1.01 | S. cerevisiae deletion strains, locus YMR205C, strain PFK2, hits give low values 1.01 | S. cerevisiae deletion strains, locus YMR223W, strain ubp8, hits give low values 1.04 | S. cerevisiae deletion strains, locus YMR231W, strain pep5, hits give low values 1.01 | S. cerevisiae deletion strains, locus YMR263W, strain SAP30, hits give low values 0.988 | S. cerevisiae deletion strains, locus YMR307W, strain GAS1, hits give low values 1.04 | S. cerevisiae deletion strains, locus YNL067W, strain RPL9B, hits give low values 0.988 | S. cerevisiae deletion strains, locus YNL071W, strain lat1, hits give low values 1 | S. cerevisiae deletion strains, locus YNL153C, strain GIM3, hits give low values 0.979 and 1.02 | S. cerevisiae deletion strains, locus YNL175C, strain NOP13, hits give low values 1.01 | S. cerevisiae deletion strains, locus YNL183C, strain NPR1, hits give low values 0.986 | S. cerevisiae deletion strains, locus YNL197C, strain WHI3, hits give low values 0.999 | S. cerevisiae deletion strains, locus YNL209W, strain ssb2, hits give low values 1.01 | S. cerevisiae deletion strains, locus YNL224C, strain SQS1, hits give low values 1.01 | S. cerevisiae deletion strains, locus YNL233W, strain BNI4, hits give low values 0.994 | S. cerevisiae deletion strains, locus YNL248C, strain rpa49, hits give low values 0.998 | S. cerevisiae deletion strains, locus YNL250W, strain rad50, hits give low values 1.03 | S. cerevisiae deletion strains, locus YNL271C, strain bni1, hits give low values 1.01 | S. cerevisiae deletion strains, locus YNL298W, strain CLA4, hits give low values 1.02 | S. cerevisiae deletion strains, locus YNL307C, strain MCK1, hits give low values 1.03 | S. cerevisiae deletion strains, locus YNL322C, strain KRE1 (second series), hits give low values 0.993 | S. cerevisiae deletion strains, locus YNL322C, strain KRE1, hits give low values 0.998 | S. cerevisiae deletion strains, locus YNR049C, strain mso1, hits give low values 0.999 | S. cerevisiae deletion strains, locus YNR052C, strain pop2, hits give low values 1.02 | S. cerevisiae deletion strains, locus YOL006C, strain TOP1, hits give low values 0.976 | S. cerevisiae deletion strains, locus YOL012C, strain htz1 0.754 | S. cerevisiae deletion strains, locus YOL147C, strain pex11, hits give low values 1.01 | S. cerevisiae deletion strains, locus YOR001W, strain rrp6, hits give low values 1.02 | S. cerevisiae deletion strains, locus YOR061W, strain CKA2, hits give low values 1.01 | S. cerevisiae deletion strains, locus YOR069W, strain VPS5, hits give low values 1 | S. cerevisiae deletion strains, locus YOR070C, strain gyp1, hits give low values 0.996 | S. cerevisiae deletion strains, locus YOR080W, strain dia2, hits give low values 0.999 | S. cerevisiae deletion strains, locus YOR083W, strain WHI5 (second series), hits give low values 1.02 | S. cerevisiae deletion strains, locus YOR083W, strain WHI5, hits give low values 1.01 | S. cerevisiae deletion strains, locus YOR106W, strain vam3, hits give low values 1.02 | S. cerevisiae deletion strains, locus YOR136W, strain idh2, hits give low values 1 | S. cerevisiae deletion strains, locus YOR144C, strain elg1, hits give low values 1.01 | S. cerevisiae deletion strains, locus YOR184W, strain ser1, hits give low values 1.01 | S. cerevisiae deletion strains, locus YOR231W, strain MKK1, hits give low values 1.07 | S. cerevisiae deletion strains, locus YOR265W, strain rbl2, hits give low values 0.992 | S. cerevisiae deletion strains, locus YOR270C, strain vph1, hits give low values 1.04 | S. cerevisiae deletion strains, locus YOR290C, strain snf2, hits give low values 1.03 | S. cerevisiae deletion strains, locus YOR316C, strain cot1, hits give low values 1.02 | S. cerevisiae deletion strains, locus YPL051W, strain arl3, hits give low values 1 | S. cerevisiae deletion strains, locus YPL055C, strain LGE1, hits give low values 0.945 and 0.997 | S. cerevisiae deletion strains, locus YPL078C, strain atp4, hits give low values 1 | S. cerevisiae deletion strains, locus YPL106C, strain sse1, hits give low values 1.01 | S. cerevisiae deletion strains, locus YPL240C, strain hsp82, hits give low values 1.01 | S. cerevisiae deletion strains, locus YPL241C, strain CIN2, hits give low values 1 | S. cerevisiae deletion strains, locus YPL256C, strain CLN2, hits give low values 1.04 | S. cerevisiae deletion strains, locus YPR119W, strain clb2, hits give low values 1.02 | S. cerevisiae deletion strains, locus YPR141C, strain kar3, hits give low values 1.01 | S. cerevisiae deletion strains, locus YPR163C, strain tif3, hits give low values 1.03 | S. cerevisiae deletion strains, locus YPR167C, strain met16, hits give low values 1.01 | S. cerevisiae deletion strains, strain wtn01, hits give low values 1.03 | S. cerevisiae strains, strain wild type, hits give low values 1

— PubChem BioAssay AID1159580 (chemical genetic matrix, 2015)
